Compounds without any hit were thinned out: in the full panel of roughly 83,000, 20% have a hit.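 Values shown are percent growth following 48 h exposure of cells in 96-well plates to a single concentration of compound; below 10 was considered active.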 Values without a mark were called inactive. Active and inactive are the calls of the source.

Assay in all cases: NCI-60 one-dose screen, 48 h (100 = growth as untreated, 0 = no growth, -100 = all killed)
Assay [1] relates to EKVX NSCLC. The note with it: 10 µM unless noted.
In assay [2] the test system is SN12C renal. To be noted: 10 µM unless noted.
In assay [3] the test system is UO-31 renal. The note with it: 10 µM unless noted.
The test system of assay [4] is TK-10 renal. The note with it: 10 µM unless noted.
For assay [5], the system named is ACHN renal. The note with it: 10 µM unless noted.
Assay [6] has as its system CAKI-1 renal. To be noted: 10 µM unless noted.
The test system of assay [7] is A498 renal. To be noted: 10 µM unless noted.
Assay [8] relates to CCRF-CEM leukemia. To be noted: 10 µM unless noted.
For assay [9], the system named is MOLT-4 leukemia. To be noted: 10 µM unless noted.
Assay [10] deals with SR leukemia. To be noted: 10 µM unless noted.
Assay [11] relates to RPMI-8226 leukemia. The note with it: 10 µM unless noted.
Assay [12] deals with OVCAR-8 ovarian. The note with it: 10 µM unless noted.
For assay [13], the system named is OVCAR-5 ovarian. To be noted: 10 µM unless noted.
Assay [14] relates to OVCAR-4 ovarian. The note with it: 10 µM unless noted.
Assay [15] deals with SK-OV-3 ovarian. To be noted: 10 µM unless noted.
For assay [16], the system named is IGROV1 ovarian. To be noted: 10 µM unless noted.
Assay [17] relates to OVCAR-3 ovarian. To be noted: 10 µM unless noted.
The subject of assay [18] is HS 578T breast. The note with it: 10 µM.
Assay [19] has as its system NCI/ADR-RES ovarian. The note with it: 10 µM unless noted.

For the compound `Cc1oc2c(C(=O)N/N=C\c3ccc(O)cc3O)c[nH]c2c1C`, the growth in [1] was 26.6%; in assay [2], 44.5%; in [3], -0.347% (active); in assay [4], 6.21% (active); in assay [5], -7.76% (active); in assay [6], 1.53% (active). The growth in assay [7] was 44.6%; in assay [8], 23.9%; in assay [9], 8.56% (active); in assay [10], 8.4% (active); in [11], 25.3%; in assay [12] it was 13.7%. Moreover, the growth is 30.7% in [13]; 10.8% in [14]; 20.6% in [15]; 24.1% in [16]; -16% (active) in [17]; 58.2% in assay [18]. Also, the growth in assay [19] was 1.19% (active).

For the compound `CNC(=O)c1cc(Oc2ccc3nc(NC(=O)Nc4ccc(Cl)c(C(F)(F)F)c4)sc3c2)ccn1`, the growth was 9.24% (active) in assay [1]; 15.6% in assay [2]; -7.14% (active) in assay [3]; -55.1% (active) in assay [4]; -22.2% (active) in assay [5]; 53.4% in assay [6]. Besides, the growth was 30% in [7]; 27.8% in assay [8]; 38% in assay [9]; 22.6% in assay [10]; 61.4% in assay [11]; -11.1% (active) in assay [12]. For the same compound, the growth was 30.8% in assay [13]; -34% (active) in assay [14]; 12.7% in assay [15]; 56.8% in [16]; -61.1% (active) in [17]; -16.1% (active) in assay [18]. For the same compound, the growth in assay [19] is 11.4%.

As to `O=C(CNc1nc2ccccc2s1)Nc1ccc(-c2nc3ccccc3s2)cc1`, the growth is 110% in assay [1]; 103% in assay [2]; 80.5% in assay [3]; 96.7% in assay [4]; 107% in [5]; 100% in assay [6]. For the same compound, the growth in assay [7] is 93.8%; in assay [8], 111%; in assay [9], 84.2%; in [10], 91.3%; in [11], 107%; in assay [12], 102%. Moreover, the growth in [13] was 98.4%; in assay [14], 102%; in assay [15] it was 107%; in assay [16], 66.6%; in [17], 98%; in [18], 100%. For the same compound, in assay [19], the growth is 102%.

In the case of `N#Cc1c(-c2ccc(Cl)cc2)csc1NC(=O)Nc1cccc(C(F)(F)F)c1`, the growth in assay [1] was 17.3%; in [2], -17.2% (active); in [3] it was -2.89% (active); in [4], 20.1%; in [5] it was 1.09% (active); in assay [6] it was 27.8%. In addition, the growth in assay [7] was 13.8%; in assay [8] it was 14.1%; in assay [9], 7.5% (active); in assay [10], 33%; in assay [11] it was 3.99% (active); in assay [12], 11.4%. Also, the growth in assay [13] is 42.8%; in [14], 10.4%; in [15] it was 9.45% (active); in [16], 33.5%; in assay [17] it was -3.56% (active); in [18], 47.9%. Further, the growth in assay [19] is 11.6%.

With `CC(=O)OC(C(=O)c1ccccc1)c1ccccc1` (configuration not stated), the growth in [1] is 109%; in assay [2], 94.6%; in [3], 75.6%; in assay [4], 94.6%; in [5], 101%; in assay [6], 91.7%. For the same compound, the growth in assay [7] is 95.9%; in assay [8], 104%; in assay [9], 102%; in [10] it was 106%; in assay [11], 105%; in assay [12], 98%. The growth in assay [13] was 102%; in assay [14], 97.8%; in assay [15] it was 94.1%; in assay [16] it was 105%; in assay [17], 121%; in assay [18], 125%. In assay [19], the growth is 107%.

For the compound `COc1ccc(-c2cnc(-c3ccc(Cl)cc3)[nH]2)cc1OC`, the growth in assay [1] is 117%; in assay [2], 91.6%; in [3] it was 95.4%; in assay [4] it was 139%; in assay [5], 103%; in [6] it was 121%. The growth in assay [7] was 90.6%; in assay [8], -55.7% (active); in assay [9], 106%; in [10], 42.7%; in [11], 33.1%; in assay [12], 98.9%. For the same compound, the growth in assay [13] is 98.2%; in [14], 89.9%; in assay [15] it was 94.6%; in [16] it was 52.5%; in assay [17] it was 103%; in assay [18] it was 93.5%. The growth in [19] was 106%.

With `CN1CCN(CCCOc2cccc3nc(Nc4ccc(Cl)c(C(F)(F)F)c4)ccc23)CC1`, the growth in assay [1] was 44.5%; in [2], 28.3%; in assay [3] it was 28.6%; in assay [4], -66.5% (active); in assay [5], -69.3% (active); in [6] it was 48.9%. Besides, the growth in assay [7] is 30.8%; in assay [8], -24.7% (active); in assay [9], -57.6% (active); in [10], -33.3% (active); in assay [11], 10.6%; in assay [12] it was 13.9%. The growth in [13] is 17.9%; in assay [14], 42.1%; in [15] it was 52.5%; in assay [16] it was 55.4%; in [17], -4.07% (active); in [18] it was 32.6%. For the same compound, the growth in assay [19] is -0.603% (active).

Regarding `CC(C)(C)OC(=O)N1CCC(O)[C@@H](O[Si](c2ccccc2)(c2ccccc2)C(C)(C)C)[C@H]1/C=C/c1ccccc1` (some centres not stated), the growth in assay [1] is 40.7%; in [2] it was 73%; in assay [3], 39.1%; in assay [4], 66.1%; in assay [5], 41.1%; in [6], 45.3%. Also, the growth in assay [7] is 68.2%; in assay [8] it was 46.4%; in assay [9], 28%; in assay [10], 32.6%; in assay [11], 25.2%; in assay [12], 59.5%. Also, the growth in assay [13] was 71.5%; in assay [14] it was 21.3%; in assay [15], 56.3%; in assay [16], 60.6%; in assay [17] it was 43.6%; in [18] it was 55.8%. For the same compound, in [19], the growth is 69.3%.

The values are drawn from PubChem BioAssay (NCI).
